KB-V1 cytotox: kills drug-selected multidrug resistant KB-V1 cells | hit rate 3.4% among 400,000 | Potency, µM (doses to about 46.1 µM), hits mostly cytotoxic | KB-V1 MDR cells viability, CellTiter-Glo, 72 h | AID 1347076; further: on the % scale 0 is the no-effect control and ±100 the full control effect; nearly all actives have a fitted effect of over 60% in size
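KB-V1, DMEM (no phenol red) + 10% FBS; cpd pin-transferred, titration series; 72 h, 37 degrees C; CellTiter-Glo, luminescence. Data normalized, curve-fit.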
TSG101-PTAP inh: blocks PTAP/TSG101 interaction to inhibit HIV-1 budding | Q99816 | Fluorescence polarization, FITC-PTAP peptide / Tsg101 binding | Potency, µM (series often up to 115 µM), without a hit: at the top dose activity change, negative = inhibition, usual class: inhibitors | 340,000 tested, under 10 active; active means well fitted inhibition curve with a large enough effect in the main read-out, with a control signal flat, not every such curve was filed as active; inconclusive means small, poorly fitted or top-dose-only effect, or effect the other way, or a change in a side signal; inactive means no such curve, though single readings can be large or run the other way; further: % of control where 0% means no effect
Target sequence (Q99816 whole entry, looked up): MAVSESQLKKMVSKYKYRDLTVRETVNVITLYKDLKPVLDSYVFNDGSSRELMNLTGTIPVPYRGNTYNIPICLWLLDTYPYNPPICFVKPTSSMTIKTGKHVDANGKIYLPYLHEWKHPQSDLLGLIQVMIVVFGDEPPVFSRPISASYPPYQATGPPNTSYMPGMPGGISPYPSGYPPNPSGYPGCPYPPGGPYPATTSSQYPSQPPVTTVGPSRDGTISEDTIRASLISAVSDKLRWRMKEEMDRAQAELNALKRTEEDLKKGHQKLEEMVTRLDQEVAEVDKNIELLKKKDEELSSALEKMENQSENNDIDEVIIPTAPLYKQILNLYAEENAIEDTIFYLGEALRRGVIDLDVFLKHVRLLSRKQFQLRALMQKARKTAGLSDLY
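Steps: Tsg101 binding domain dispensed (10 uM final), compounds pinned in DMSO, FITC-labeled PTAP-motif peptide added (50 nM final); after 20 min binding at room temperature, polarization measured.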
MCF10A rerep: DNA re-replication induction in MCF 10a cells. MCF 10A DNA re-replication, Hoechst nuclear intensity, 48 h. Potency, µM (highest dose often 46.1 µM), for the others: top-dose activity, positive = re-replication, hits mostly activators. hit rate 2.9% among 350,000. AID 624296; further: % of control where 0% means no effect; nearly all actives have a fitted effect of over 50% in size
PINK1 modulator: modulators of PINK1 expression; PINK1 immunofluorescence, high-content cytometry, 24 h; Potency, µM (doses to about 76.6 µM), for the others: at the highest dose activation (PINK1 increase), actives largely listed as activators; hit rate 0.2% among 410,000; AID 624263; active means well fitted activation curve with a large enough effect; inconclusive means small, poorly fitted or top-dose-only effect; cell line not stated here; further: % of control where 0% means no effect; nearly all actives have a fitted effect of over 65% in size
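PINK1 protein, normally rapidly degraded, was detected by immunofluorescence after 24 hour compound treatment of a stable cell line. Titration data (5 concentrations) came from laser-scanning cytometry, with CCCP-treated wells as controls.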
SW480 rerep: inducers of DNA re-replication in SW480 colon cancer cells. SW480 DNA re-replication, Hoechst DNA content imaging, 48 h. Potency, µM (top dose mostly 46.1 µM), inactives show top-dose re-replication activation, hits mostly activators. hit rate 1.8% among 340,000. AID 624297; further: % of control where 0% means no effect; nearly all actives have a fitted effect of over 55% in size
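Hoechst fluorescence of nuclei (405 nm excitation, 500-530 nm emission) measured by plate-scanning imager after 48 hr compound exposure at 37 C; re-replication scored as increased number of nuclei with elevated intensity.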
KB-3-1 tox: KB-3-1 parental cell cytotoxicity; KB-3-1 viability, CellTiter-Glo ATP luminescence, 72 h; hit rate 1.4% among 400,000; Potency, µM (doses to about 46.1 µM), hits mostly cytotoxic; further: on the % scale 0 is the no-effect control and ±100 the full control effect; nearly all actives have a fitted effect of over 60% in size
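Parental KB-3-1 adenocarcinoma cells in phenol-red-free DMEM with 10% FBS were pin-treated with compounds at several concentrations, incubated 72 h at 37 °C, and viability read by CellTiter-Glo luminescence; concentration-effect curves were fitted after normalization.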
* = called active by the depositor; i = inactive; ? = inconclusive; · = no result shown; [ ] = remark or other dose. Hits are enriched below; roughly 6.8% of the tested compounds scored in any of these assays. Unless noted, the call rests on the fitted dose curve; in most records, active means well fitted curve in the direction sought with a large enough effect; inconclusive means small, poorly fitted or top-dose-only effect, or another doubt; inactive means no such curve, though single readings can be large; an effect the other way counts as inactive or inconclusive. Potency means the concentration at half of the fitted maximal effect.

SMILES	KB-V1 cytotox	TSG101-PTAP inh	MCF10A rerep	PINK1 modulator	SW480 rerep	KB-3-1 tox
COc1ccccc1CNC(=O)CN1C(=O)COc2ccc(S(=O)(=O)N3CCC(C)CC3)cc21	?	·	·	0%	·	i
COc1ccccc1NC(=O)Cn1c(=O)n(Cc2ccccc2)c(=O)c2c1c1cc(C)ccc1n2C	?	·	·	1%	·	i
Cc1ccc2nc3c(cc(C(=O)NCc4ccco4)c(=N)n3Cc3ccco3)c(=O)n2c1	i	-10%	?	13%	24%	i
CS(=O)(=O)N1CCC2(CC1)CN(C(=O)Nc1ccccc1)C2	·	·	·	0%	·	·
CC12CCC(O)CC1=CCC1C2CCC2(C)c3[nH]ncc3CC12 (stereo not drawn)	i	-4%	15µM*	-4%	?	i
CCOC(=O)c1cnc2c(C)cc(Cl)cc2c1NCCCN1CCOCC1	i	-5%	23µM*	2%	0%	i
CCCOc1ccc2c3c(c(=O)oc2c1OCCC)CCCC3	i	-8%	4%	3%	0%	i
COc1ccc(-c2cn3nc(N4CCCC(C(=O)Nc5cccc(Cl)c5C)C4)sc3n2)cc1 (stereo not drawn)	i	·	·	1%	·	i
CC(C)(C)OC(=O)N(Cc1ccccc1)Cc1cccc(OCc2cccc(NC(=O)c3ccccc3)c2)c1	i	-2%	0.29µM*	1%	-57%	i
O=C(CSCc1c(Cl)cccc1Cl)Nc1ccc2c(c1)OCCO2	10µM*	-1%	-30%	2%	?	?
N#Cc1c(-c2ccc(Cl)cc2)c(-c2ccc(Cl)cc2)nn(CCOC(=O)CCC(=O)O)c1=O	7.3µM*	-3%	1.8µM*	1%	?	2.3µM*
O=C(Nc1c(Cl)cc([N+](=O)[O-])cc1Cl)c1cc(Cl)cc(Cl)c1O	?	·	·	14µM*	·	18µM*
COc1cc(/C=N/NC(=O)c2cc(-c3ccccc3)nc3ccccc23)ccc1O	i	-3%	16%	12%	0%	i
O=C(CCC1CCCC1)Nc1ccccc1-c1ccccc1	18µM*	-1%	-33%	18%	-63%	i
CCCCOc1ccc(C2=NC(c3ccncc3)=Nc3ccc(OCC)cc3N2)cc1	?	·	·	4%	·	i
S=C(Nc1ccc(Cl)c(Cl)c1)NC1CCCCC1	16µM*	-5%	80%	?	3.3µM*	18µM*
COC(=O)Cn1c(=O)n(CCc2ccccc2)c(=O)c2c3c(sc21)CCCC3	21µM*	-2%	27%	24%[38.3 µM]	-4%	i
CC(=O)ON(C(C)=O)c1ccc(/C=C2/C=Cc3ccccc32)cc1	i	·	·	·	·	i
CCOc1ccc(N(CC)S(=O)(=O)N2CCCC(C(=O)Nc3cc(Cl)ccc3C)C2)cc1 (stereo not drawn)	i	·	·	0%	·	i
O=C(c1n[nH]c2c1CCCC2)N1CCOc2ccc(C(O)C(c3ccccc3)c3ccccc3)cc2C1 (stereo not drawn)	·	·	·	0%	·	·
Cc1n[nH]c(C)c1CCc1nc2c3ccccc3nc(SCC(=O)Nc3ccc(F)cc3)n2n1	i	·	·	5%	·	i
C#CCOCCOCCOCCNc1nc(N2CCN(C(=O)CCCCCCCCCCNC(=O)Cn3cc(CCCCCN)nn3)CC2)nc(N2CCN(C(=O)CCCCCCCCCCNC(=O)[C@@H]([C@H](C)O)n3cc(C)nn3)CC2)n1	i	·	151%	1%	0%	?
COc1ccc2c(c1)CCCC(Br)C2=O (stereo not drawn)	?	0%	?	2%	18µM*	?
CC1(C(=O)NCc2ccco2)Cc2c(-c3ccccc3)ccnc2O1 (stereo not drawn)	7.3µM*	·	·	1%	·	8.2µM*
Cc1cccc(Cc2c(C)nc3nc(SCc4ccccc4F)nn3c2C)c1	i	·	·	0%	·	i
NC(=O)c1c(-c2ccc(Cl)cc2Cl)csc1NC(=O)Cc1ccccc1	?	0%	23µM*	11%	-15%	?
CCc1nn(CC(=O)N2CCN(Cc3ccc4c(c3)OCO4)CC2)c(=O)c2cc3occc3n12	18µM*	-2%	0%	1%	16%	i
